According to PubChem BioAssay AID1946 (Johns Hopkins Ion Channel Center, 2009):
Screen size: about 2,400 compounds; about 180 (7.5%) were called active.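 How the source made its calls: active means readout below zero, meaning a drop past 3 SD under the dofetilide-free negative control mean; inactive means the rest.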 Only a selection was taken, and actives are over-represented in it overall.

Target: Potassium voltage-gated channel subfamily KQT member 2 (Rattus norvegicus) (UniProt O88943)
Test: KCNQ2 blockade in CHO cells – cell-based, FluxOR thallium flux, counter-screen for hERG block protector project, confirmation (AID 1946)
Conditions: FluxOR thallium flux fluorescence, at 10 µM, stronger effect = lower value, zero marks the 3-SD hit cutoff

Chain of Potassium voltage-gated channel subfamily KQT member 2 (Rattus norvegicus) (O88943 whole entry, looked up): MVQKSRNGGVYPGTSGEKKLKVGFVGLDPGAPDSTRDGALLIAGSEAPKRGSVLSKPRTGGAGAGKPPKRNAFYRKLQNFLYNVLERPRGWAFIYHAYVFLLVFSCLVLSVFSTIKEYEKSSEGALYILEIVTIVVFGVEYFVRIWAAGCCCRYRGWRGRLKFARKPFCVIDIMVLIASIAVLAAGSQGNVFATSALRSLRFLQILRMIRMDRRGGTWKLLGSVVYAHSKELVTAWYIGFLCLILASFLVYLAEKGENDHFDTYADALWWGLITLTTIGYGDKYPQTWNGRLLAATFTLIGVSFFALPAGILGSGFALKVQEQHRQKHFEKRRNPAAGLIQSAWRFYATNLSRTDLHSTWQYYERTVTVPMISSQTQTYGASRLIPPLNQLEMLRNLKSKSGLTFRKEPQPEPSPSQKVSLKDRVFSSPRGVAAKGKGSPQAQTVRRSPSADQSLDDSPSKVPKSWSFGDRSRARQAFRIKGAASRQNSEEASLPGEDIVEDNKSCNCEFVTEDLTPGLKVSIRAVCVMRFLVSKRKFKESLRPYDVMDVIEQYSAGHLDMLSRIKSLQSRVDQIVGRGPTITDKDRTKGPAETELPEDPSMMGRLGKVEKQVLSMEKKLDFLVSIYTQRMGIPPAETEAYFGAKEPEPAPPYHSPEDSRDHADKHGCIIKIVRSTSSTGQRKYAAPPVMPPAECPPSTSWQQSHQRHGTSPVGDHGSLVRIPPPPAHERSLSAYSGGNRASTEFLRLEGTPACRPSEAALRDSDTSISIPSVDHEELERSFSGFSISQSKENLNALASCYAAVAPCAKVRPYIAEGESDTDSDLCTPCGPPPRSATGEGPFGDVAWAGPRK

SMILES | activity change vs negative control
CC(C)CN1C(=O)/C(=C/c2cccs2)NC1=S | 113% (inactive)
CCOC(=O)C1=NN(C(=O)c2cccc(Br)c2)C(O)(C(C)(C)C)C1 (centres undefined) | 111% (inactive)
Cc1ccc(S(=O)(=O)N2CCOCC2)cc1NC(=O)COC(=O)c1cccnc1Cl | -1.4% (active)
Cc1ccc(Cc2c[nH]c(=S)s2)cc1 | 76.4% (inactive)
S=c1[nH]c2cc(-c3ccccc3)ccc2o1 | 114% (inactive)
c1ccc(-c2csc(Nc3ccc4c(c3)OCCO4)n2)cc1 | 1.2% (inactive)
C=CCn1c(=S)[nH]c2scc(-c3ccc(C)o3)c2c1=O | 102% (inactive)
COc1cccc2sc(Nc3nc(-c4ccccn4)cs3)nc12 | 34.8% (inactive)
C=CCc1cccc(C2Nc3ccccc3C(=O)N2O)c1O (centres undefined) | 19% (inactive)
COc1ccc(S(=O)(=O)Nc2cccnc2)cc1 | -2.7% (active)
Cc1ccc(C(=O)Nc2nc3ccccc3c(=O)s2)cc1 | 22.4% (inactive)
O=C(NC(=S)N1CCCc2ccccc21)c1ccc(Br)cc1 | 49.6% (inactive)
O=C(COc1ccc(Cl)cc1Cl)NC(=S)Nc1ccccc1C(=O)O | 10.9% (inactive)
Cc1ccc(-c2c(=O)n(O)c3ccccc3[n+]2[O-])cc1 | 88.6% (inactive)
O=C(NC(=S)N1CCCC(C(F)(F)F)C1)c1ccc(F)cc1 (centres undefined) | 46.1% (inactive)
Cn1ncc2c(NNC(=O)Cc3ccccc3)ncnc21 | 15.1% (inactive)
CC(/C=C1\SC(=S)N(NS(=O)(=O)c2ccccc2)C1=O)=C\c1ccccc1 | 47.5% (inactive)
Cc1ccc(C(C)C)c(OCc2n[nH]c(=S)o2)c1 | 32.2% (inactive)
Cc1cc(C)cc(NC(=O)CSc2nnc(CN3CCOCC3)n2C)c1 | 48.6% (inactive)
Cc1ccccc1C(=O)Nc1nc(=S)ss1 | 82.2% (inactive)
CN(Cc1ccccc1)C(=S)NC(=O)c1cccs1 | 31.2% (inactive)
Cc1ccccc1C(=O)NNC(=O)C(=O)Nc1cccc(Cl)c1C | 40.7% (inactive)

SMILES | activity change vs negative control
CCOc1ccc(-c2cccc(NC(=O)c3ccc(Br)o3)c2)nn1 | -8.6% (active)
O=C(O)CSc1nc2ccccc2nc1Cc1ccccc1F | 29.1% (inactive)
COc1ccccc1NC(=O)C1CCCN1C(=O)NCc1ccccc1 (centres undefined) | -1.2% (active)
COc1ccccc1C1C(C(=O)c2ccc(C)o2)=C(O)C(=O)N1c1cc(C)on1 (centres undefined) | 14.4% (inactive)
O=C(Nc1ccsc1C(=O)O)c1ccccc1Cl | 14.8% (inactive)
O=C(O)CSCc1c(F)cccc1Cl | -3.5% (active)
Cc1cccc(OCC(=O)NC2CCCc3ccccc32)c1C (centres undefined) | -10.6% (active)
CC1=NN(c2nc(-c3ccccc3)cs2)C(=O)C1N=Nc1ccccc1 (centres undefined) | -5% (active)
CC(Oc1ccc(Br)cc1Br)C(=O)Nc1cccnc1 (centres undefined) | 7.4% (inactive)
N#Cc1c(NC(=O)c2cc(-n3cnnc3)ccc2Cl)sc2c1CCCC2 | 13% (inactive)
CN(C)CCCN=C(NO)c1ccc(Cl)cc1Cl | 6.6% (inactive)
O=C(Nc1cccc2[nH]ncc12)c1ccc(F)cc1 | -2.9% (active)
O=C(N/N=C/c1ccccn1)c1cc(-c2ccc(Br)cc2)nc2ccccc12 | -4.7% (active)
O=c1c(-c2ccccc2)nc(-c2ccccc2)cn1O | 88.1% (inactive)
O=c1cc(-c2ccccc2)nc2c(-c3ccccc3)c(C(F)(F)F)[nH]n12 | 81.1% (inactive)
Cc1ccc(NC(=O)CSc2nnc(-c3cccnc3)n2-c2ccc(C)cc2)cc1 | 12.3% (inactive)
Cc1ccc(CN2CCN(CC(=O)NC(C)c3ccc4c(c3)OCCO4)C2=O)cc1 (centres undefined) | 38.3% (inactive)
CN(Cc1ccccc1)C(=O)CCc1ccccc1 | 5.4% (inactive)
COc1cc(OC)cc(C(=O)OCC(=O)N(C)c2ccccc2)c1 | -0.3% (active)
O=c1[nH]c(N2CCN(c3ccccc3)CC2)nc2c1CCCC2 | 12% (inactive)
Cc1ccc(-c2csc3nc[nH]c(=S)c23)cc1 | 62.4% (inactive)
O=C(CCCOc1ccc(Cl)cc1Cl)Nc1ccccc1C(=O)O | -11.5% (active)

SMILES | activity change vs negative control
Cn1nc(C(F)(F)F)c(-c2ccc(Br)cc2)c1NC(=O)c1cccnc1 | -6.8% (active)
O=C(NC(=S)Nc1ccccc1N1CCCC1)c1cccs1 | 14.1% (inactive)
COc1cccc(OCC(=O)NNC(=O)C(=O)Nc2ccc(OC)cc2OC)c1 | 43.2% (inactive)
COc1ccc(-c2cc(C(=O)N3CCCC3)no2)cc1OC | 24% (inactive)
Cn1c(NNC(=O)C(c2ccccc2)c2ccccc2)cc(=O)n(C)c1=O | 12.8% (inactive)
Cc1cc([N+](=O)[O-])ccc1-c1ccc(C2Nc3ccccc3C(=O)N2O)o1 (centres undefined) | 24.1% (inactive)
Cc1ccccc1NC1=NC(=S)N(c2ccccc2)C12CCCCC2 | 39.1% (inactive)
CCOC(=O)N1CCC(N2C(=O)c3ccccc3C2Nc2cccnc2)CC1 (centres undefined) | 27.6% (inactive)
Fc1ccc(N2CCN(c3ccc4c(C(F)(F)F)cc(C(F)(F)F)nc4n3)CC2)cc1 | -5.3% (active)
C/C(=N\NC(=O)c1cc2ccccc2cc1O)c1ccc(C)o1 | 53.8% (inactive)
COc1ccc(C(=O)O)cc1S(=O)(=O)Nc1cccc(C(F)(F)F)c1 | 8% (inactive)
CON/C=N/C(=S)Nc1ncc(C(F)(F)F)cc1Cl | 51.1% (inactive)
COc1ccc(NC(=O)CN2C(=O)S/C(=C/c3cccn3-c3ccc(C(=O)O)cc3)C2=O)cc1 | 1% (inactive)
O=c1c2ccc(Cl)cc2[nH]c(=S)n1CCC1=CCCCC1 | 32.4% (inactive)
O=S(=O)(Nc1ccc(O)c2ccccc12)c1ccc(F)cc1 | 1.7% (inactive)
O=C(Nc1cccnc1)c1ccc(COc2ccccc2Br)o1 | 7.9% (inactive)
Cc1ccc(OCc2ccoc2C(=O)O)cc1C | 45.7% (inactive)
Cc1ccc(OC(=O)c2sc3ncn(C)c(=O)c3c2C)cc1 | -1.4% (active)
COc1ccc2c(c1)O[C@@H](c1cccc(C(F)(F)F)c1)[C@H](OC(=O)NCCc1ccc(OC)c(OC)c1)C2=O | 20.4% (inactive)
Cc1cccc(NC(=O)C(=O)NNC(=O)c2ccc(C(C)(C)C)cc2)c1 | 134% (inactive)
